# The entries come from a sample that favours hits as a whole.
# KDM5B inh – KDM5B demethylase inhibition. Potency, µM (top dose mostly 57.7 µM), hits mostly inhibitors. KDM5B demethylase, FDH-coupled NADH fluorescence (FDH is formaldehyde dehydrogenase). AID 1347165. 220,000 tested, 2.6% active; active means well fitted inhibition curve with a large enough effect; further: 0% is about no effect; nearly all actives have a fitted effect of over 70% in size
#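 Inhibition is measured as reduced NADH fluorescence generation from FDH coupling to formaldehyde release. Truncated KDM5BΔAP at 200 nM final acts on H3K4me3 peptide (12.5 µM in substrate mix) in pH 7.5 HEPES buffer with Tween-20, 30 min, room temperature.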
# Starred values were filed as active, the others as inactive; i = inactive. Potency means the concentration at half of the fitted maximal effect.
SMILES,KDM5B inh
CCc1noc(-c2cccn3c(CNC(=O)Cc4cccc(F)c4)nnc23)n1,25µM*
COC1CCN(c2ccc(C(=O)N3CCC(N4CCOCC4)CC3)cn2)CC1,i
CCC(C(=O)NCc1cc(C)ccc1OC)c1ccccc1 (centres undefined),i
CCOc1ccc(-c2cc3c(=O)n(CC(=O)NCc4ccc(Cl)cc4)ccn3n2)cc1,i
Cc1ccc(-c2cc3c(=O)n(CCNC(=O)Cc4ccsc4)ccn3n2)cc1C,i
Cn1c(=O)c2c(nc(NCCN)n2Cc2ccc(Br)cc2)n(C)c1=O,i
COCCN(CCOC)C(=O)COC(=O)c1ccc(C#N)cc1,i
COCCc1noc(-c2ccccc2OC2CN(S(=O)(=O)C(C)C)C2)n1,i
CC(C)(C)c1ccc2cc(C(=O)N3CCCC3)[nH]c2c1,i
Cc1ccccc1Cn1c(N2CCN(Cc3ccccc3)CC2)nc2c1c(=O)[nH]c(=O)n2C,i
C[S+](=O)([O-])c1ccc(-c2nc(C(=O)NCc3ccc4c(c3)OCO4)n3ccccc23)cc1,10µM*
COc1ccc(-c2csc(NCC(C)C)n2)cc1OC,i
O=C(COc1ccccc1)c1ccc2c(c1)N(CCCC(=O)N1CCCC1)C(=O)CO2,i
CCCN(C(=O)Cn1nc(Cc2ccncc2)c2ccccc2c1=O)c1ccccc1F,i
CC(C)Oc1ccc(CNC(=O)c2cc3n(n2)CC(c2ccc(Cl)cc2)OC3)cc1 (centres undefined),i
O=C(NCc1cccs1)c1ccc2ccccc2c1,i
CN(C)CC(=O)N1CC(F)(F)C[C@H]1c1nc(-c2ccncc2)no1,i
CC(NC(=O)C(=O)C1C(=O)Nc2ccccc21)C(=O)O (centres undefined),i
Cc1cc(C)c(/C=C/C(=O)c2cc3ccccc3o2)c(C)c1,i
O=C(NCc1ccccn1)c1ccccc1Nc1ccccc1,i
O=C(c1cccc(Cl)c1)N1CCC(N(C(=O)C2CC2)C2CCOCC2)CC1,i
CC1CCCN(c2nc3ccccc3nc2NS(=O)(=O)c2ccc(Cl)cc2)C1 (centres undefined),i
Cn1cnc(S(=O)(=O)NCC2Cn3cccc3CN2Cc2ccccc2)c1 (centres undefined),28µM*
COCCNC(=O)c1ccc2c(c1)N(C)C(CC(=O)N(C)C(C)C)CO2 (centres undefined),28µM*
O=C(CN1CCN(c2cc(-c3nc4ccccc4s3)c3ccccc3n2)CC1)N1CCOCC1,i
SMILES,KDM5B inh
COc1ccc(CN2C[C@@H]3C[C@H]2C(=O)N(Cc2ccccn2)c2ccccc2O3)cc1,i
CCn1ccnc1C1CCN(c2nc3ccccc3s2)CC1,i
O=C(CC1CCCCC1)N1CCC2(CC1)CC(N1CCN(c3ccccn3)CC1)CCO2 (centres undefined),i
COc1cc(Br)cc2cc(-c3nc(-c4ccccc4C)no3)c(=O)oc12,i
O=C(Nc1ccccc1)N1Cc2[nH]cnc2C[C@H]1c1nc(-c2ccc(Cl)cc2)no1,i
CN(C)C(=O)c1ccnc2[nH]ccc12,126µM*
Cc1cn2nc(C(=O)N3CCC(C(=O)NC4CCC(C)CC4)CC3)cc2c(=O)[nH]1 (centres undefined),i
CC(=O)Nc1ccccc1OCc1ccc(C)cc1,i
CCN(CC)c1ccc(-c2nnc(SCCS(=O)(=O)c3ccc(Cl)cc3)o2)cc1,i
COc1c(Br)c(CC2CC(c3ccc(F)cc3)=NO2)c(OC)c2c1OCO2 (centres undefined),i
COc1cccc(-c2ccc(C(=O)O)cc2)c1,112µM*
CS(=O)(=O)c1ccc(OC[C@H]2C[C@@H](NC(=O)C3CCOCC3)[C@H](O)[C@@H]2O)cc1,32µM*
CC(C)Cc1ccc(C(C)NC(=O)c2ccc(CN3CCCC3)cc2)cc1 (centres undefined),i
COc1ccc(NC(=O)CC(C)C)c2cccnc12,i
CC(NC(=O)c1n[nH]c2ccccc12)C(=O)N1CCN(c2ccccn2)CC1 (centres undefined),22µM*
Cc1ccc(C)c(Nc2nc(N3CCN(c4ccc(F)cc4)CC3)nc3nccnc23)c1,i
CCC1c2nccn2CCCN1C(=O)COc1cccc(C)c1 (centres undefined),i
Cc1ccc2[nH]cc(C(C(=O)O)N3CCN(Cc4nonc4C)CC3)c2c1 (centres undefined),i
N#Cc1ccc(/C=N/Nc2c(Cl)cc(Cl)cc2Cl)cc1,i
Cn1ccc(NC(=O)C2(C)CCc3cnc(NCc4ccccc4)nc32)n1 (centres undefined),35µM*
COc1ccc(C(=O)NC[C@@H]2C=C(C)[C@H](Cc3nc4ccncc4[nH]3)C[C@H]2C(C)C)cc1,i
O=C(Cn1nc(-c2ccc(F)cc2)ccc1=O)N1CCc2ccccc2C1,i
